Assay results as given in PubChem BioAssay (Tox21).
Unmarked numbers belong to inactive results. Records with an inconclusive call do not appear. Where a call stands in place of a potency, no number is given. Activity calls are given as the source filed them. The call rests on the fitted dose curve; in most records, active means well fitted curve in the direction sought with a large enough effect in the repeat runs; inconclusive means weak or mixed curves; inactive means no such curve, though single readings can be large; an effect the other way counts as inactive or inconclusive.

Legend:
[1] = qHTS RealTime-Glo MT Cell Viability Assay in HepG2 cells - 24 hour (AID 1224867); further: nearly all actives have a fitted effect of over 50% in size
Procedure, shortened: (§1)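 qHTS, HepG2, 600 cells/well, RealTime-Glo (NanoLuc + prosubstrate) added with cells; 5 h preincubation; DMSO compound addition; 37 C; luminescence at 0/8/16/24/32/40 h.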

[2] = qHTS RealTime-Glo MT Cell Viability Assay in HEK293 cells - 32 hour (AID 1224868); further: top concentration of the series differs between compounds; nearly all actives have a fitted effect of over 50% in size
Procedure, shortened: (§2)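 Assay medium contained NanoLuc luciferase plus cell-permeant prosubstrate, added with HEK293 cells at 600 cells/well. After 5 h at 37 C/5% CO2 compounds were added; plates stayed at 37 C for 40 h with serial luminescence reads.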

[3] = A CellTox Green Cytotoxicity Assay to monitor cytotoxicity in HEK293 cells - 0 hour (AID 1224869); further: nearly all actives have a fitted effect of over 50% in size; further: potency means the concentration at half of the fitted maximal effect
Procedure, shortened: (§3)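 Fluorescence intensity, read at 0, 8, 16, 24, 32 and 40 h of compound treatment, reflected dye binding to DNA of dead HEK293 cells; compounds (23 nL, DMSO) were added 5 h after plating cells with reagent.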

[4] = qHTS RealTime-Glo MT Cell Viability Assay in HepG2 cells - 40 hour (AID 1224870); further: nearly all actives have a fitted effect of over 50% in size
Procedure, shortened: (§4)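 HepG2 cells mixed with RealTime-Glo MT reagents (NanoLuc plus cell-permeant prosubstrate) were seeded at 600 cells/well, incubated 5 h at 37 C/5% CO2, then pinned with compounds in DMSO; nonlytic luminescence tracked viability during 40 h treatment.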

[5] = A CellTox Green Cytotoxicity Assay to monitor cytotoxicity in HEK293 cells - 40 hour (AID 1224871); further: nearly all actives have a fitted effect of over 45% in size; further: potency means the concentration at half of the fitted maximal effect
Procedure, shortened: as §3

[6] = qHTS RealTime-Glo MT Cell Viability Assay in HEK293 cells - 16 hour (AID 1224872)
Procedure, shortened: as §2

[7] = qHTS RealTime-Glo MT Cell Viability Assay in HepG2 cells - 8 hour (AID 1224873); further: nearly all actives have a fitted effect of over 55% in size
Procedure, shortened: as §4

[8] = qHTS RealTime-Glo MT Cell Viability Assay in HEK293 cells - 40 hour (AID 1224874); settings: RealTime-Glo luminescence; max response: stronger effect = lower value; further: nearly all actives have a fitted effect of over 50% in size
Procedure, shortened: (§5)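 Viable HEK293 cells reduce a cell-permeant prosubstrate; the product diffuses out and is consumed by NanoLuc in the medium to give light. Compounds went in after a 5 h incubation and plates were read over the treatment course.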

[9] = A CellTox Green Cytotoxicity Assay to monitor cytotoxicity in HEK293 cells - 24 hour (AID 1224875); further: nearly all actives have a fitted effect of over 45% in size; further: potency means the concentration at half of the fitted maximal effect; on activity change: series mostly up to about 77 µM
Procedure, shortened: as §3

[10] = A CellTox Green Cytotoxicity Assay to monitor cytotoxicity in HepG2 cells - 16 hour (AID 1224876); further: nearly all actives have a fitted effect of over 45% in size; further: potency means the concentration at half of the fitted maximal effect
Procedure, shortened: (§6)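 Using 1536-well format, dye-containing HepG2 suspension was seeded, allowed 5 h at 37 C/5% CO2, dosed by pintool with compounds, positive and negative controls, and imaged for fluorescence across 40 h.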

[11] = qHTS RealTime-Glo MT Cell Viability Assay in HepG2 cells - 32 hour (AID 1224877); further: nearly all actives have a fitted effect of over 55% in size
Procedure, shortened: as §1

[12] = A CellTox Green Cytotoxicity Assay to monitor cytotoxicity in HepG2 cells - 24 hour (AID 1224878); further: nearly all actives have a fitted effect of over 45% in size; further: potency means the concentration at half of the fitted maximal effect
Procedure, shortened: as §6

[13] = A CellTox Green Cytotoxicity Assay to monitor cytotoxicity in HepG2 cells - 40 hour (AID 1224879); further: nearly all actives have a fitted effect of over 40% in size; further: potency means the concentration at half of the fitted maximal effect
Procedure, shortened: as §6

[14] = qHTS RealTime-Glo MT Cell Viability Assay in HEK293 cells - 0 hour (AID 1224880)
Procedure, shortened: as §5

[15] = A CellTox Green Cytotoxicity Assay to monitor cytotoxicity in HEK293 cells - 32 hour (AID 1224881); further: nearly all actives have a fitted effect of over 40% in size; further: potency means the concentration at half of the fitted maximal effect
Procedure, shortened: as §3

[16] = A CellTox Green Cytotoxicity Assay to monitor cytotoxicity in HepG2 cells - 0 hour (AID 1224882); further: nearly all actives have a fitted effect of over 35% in size; further: potency means the concentration at half of the fitted maximal effect
Procedure, shortened: as §6

[17] = A CellTox Green Cytotoxicity Assay to monitor cytotoxicity in HepG2 cells - 32 hour (AID 1224883); further: nearly all actives have a fitted effect of over 50% in size; further: potency means the concentration at half of the fitted maximal effect
Procedure, shortened: as §6

[18] = qHTS RealTime-Glo MT Cell Viability Assay in HepG2 cells - 16 hour (AID 1224885); further: nearly all actives have a fitted effect of over 50% in size
Procedure, shortened: as §1

[19] = A CellTox Green Cytotoxicity Assay to monitor cytotoxicity in HEK293 cells - 8 hour (AID 1224884); further: nearly all actives have a fitted effect of over 35% in size; further: potency means the concentration at half of the fitted maximal effect
Procedure, shortened: as §3

In the case of `CCC(CO)CO`, the outcome [1] is reported as “inactive”, the Potency [2] is reported as “inactive” and the Potency [3] is reported as “inactive”. The outcome [4] was “inactive”, the Potency [5] was “inactive” and the Potency [6] was “inactive”. The outcome [7] was “inactive”, the max response [8] was -4.1% and the Potency [9] was “inactive”. The Potency [10] was “inactive”, the outcome [11] was “inactive” and the Potency [12] was “inactive”. For the same molecule, the Potency [13] was “inactive”, the outcome [14] was “inactive” and the Potency [15] was “inactive”. For the same molecule, the Potency [16] was “inactive”, the Potency [17] was “inactive” and the outcome [18] was “inactive”.

In the case of `O=S1(=O)CCCC1`, the outcome [1] is reported as “inactive”, the Potency [2] is reported as “inactive” and the Potency [3] is reported as “inactive”. The outcome [4] was “inactive”, the Potency [5] was “inactive” and the Potency [6] was “inactive”. The outcome [7] was “inactive”, the max response [8] was 9.26% and the Potency [9] was “inactive”. For the same molecule, the Potency [10] was “inactive”, the outcome [11] was “inactive” and the Potency [12] was “inactive”. The Potency [13] was “inactive”, the outcome [14] was “inactive” and the Potency [15] was “inactive”. For the same molecule, the Potency [17] was “inactive” and the outcome [18] was “inactive”.

With `C=C[C@@H](C)CCC=C(C)C` the outcome [1] was “inactive”, the Potency [2] was “inactive” and the Potency [3] was “inactive”. For the same molecule, the outcome [4] was “inactive”, the Potency [5] was “inactive” and the Potency [6] was “inactive”. The outcome [7] was “inactive”, the max response [8] was 9.85% and the Potency [9] was “inactive”. The Potency [10] was “inactive”, the outcome [11] was “inactive” and the Potency [12] was “inactive”. The Potency [13] was “inactive”, the outcome [14] was “inactive” and the Potency [15] was “inactive”. For the same molecule, the Potency [16] was “inactive”, the Potency [17] was “inactive” and the outcome [18] was “inactive”.

For `CCCCCCCCCCCCOC(C)=O`, the outcome [1] was “inactive”, the Potency [3] was “inactive” and the outcome [4] was “inactive”. For the same molecule, the Potency [5] was “inactive”, the Potency [6] was “inactive” and the outcome [7] was “inactive”. The Potency [9] was “inactive”, the Potency [10] was “inactive” and the outcome [11] was “inactive”. The Potency [12] was “inactive”, the Potency [13] was “inactive” and the outcome [14] was “inactive”. The Potency [15] was “inactive”, the Potency [16] was “inactive” and the Potency [17] was “inactive”. For the same molecule, the outcome [18] was “inactive”.

With `O=C(CN1CCN(Cc2ccc3c(c2)OCO3)CC1)N1c2ccccc2Sc2ccccc21` the outcome [1] was “inactive”, the Potency [3] was “inactive” and the outcome [4] was “inactive”. The Potency [5] was “inactive”, the Potency [6] was “inactive” and the outcome [7] was “inactive”. For the same molecule, the Potency [9] was “inactive”, the Potency [10] was “inactive” and the outcome [11] was “inactive”. The Potency [12] was “inactive”, the outcome [14] was “inactive” and the Potency [15] was “inactive”. For the same molecule, the Potency [16] was “inactive” and the outcome [18] was “inactive”.

With `O=C(/C=C/c1ccccc1)NCCO` the outcome [1] was “inactive”, the Potency [3] was 9.52 µM (active) and the outcome [4] was “inactive”. For the same molecule, the Potency [5] was 7.56 µM (active), the Potency [6] was “inactive” and the outcome [7] was “inactive”. For the same molecule, the max response [8] was -3.72%, the Potency [9] was 6.01 µM (active) and the Potency [10] was 9.52 µM (active). For the same molecule, the outcome [11] was “inactive”, the Potency [12] was 6.74 µM (active) and the Potency [13] was 6.01 µM (active). For the same molecule, the outcome [14] was “inactive”, the Potency [15] was 6.74 µM (active) and the Potency [16] was 6.01 µM (active). The Potency [17] was 8.49 µM (active), the Potency [19] was 9.52 µM (active) and the outcome [18] was “inactive”.

For `O=C(O)Cc1cccc(-c2cc(CCCCCCc3ccc(O[C@H]4O[C@H](CO)[C@@H](O)[C@H](O)[C@@H]4O)c(-c4cccc(CC(=O)O)c4)c3)ccc2O[C@H]2O[C@H](CO)[C@@H](O)[C@H](O)[C@@H]2O)c1`, the activity change, negative = cytotoxicity [1] was 2.07% [at 0.29 µM], the activity change, negative = cytotoxic [2] was 4.81% [at 0.29 µM] and the activity change, negative = cytotoxic [4] was -21.2% [at 0.29 µM]. It also gave a cytotoxicity increase [5] of -17.8% [at 0.29 µM], an activity change, negative = cytotoxicity [6] of 3.33% [at 0.29 µM] and a max response [8] of -2.4%. The activity change [9] was -8.86% [at 0.29 µM, stronger effect = higher value], the cytotoxicity increase [10] was 15.1% [at 0.29 µM] and the activity change, negative = cytotoxic [11] was -9.69% [at 0.29 µM]. It also gave a cytotoxicity [12] of 15.2% [at 0.29 µM], a cytotoxicity increase [13] of 20% [at 0.29 µM] and an activity change, negative = cytotoxicity [14] of 3.85% [at 0.29 µM]. For the same molecule, the cytotoxicity increase [15] was -14.2% [at 0.29 µM], the cytotoxicity increase [19] was -1.66% [at 0.29 µM] and the activity change, negative = cytotoxic [18] was 17.8% [at 0.29 µM].

For `CNC(=O)C(c1ccccc1)c1ccccc1`, the outcome [1] was “inactive”, the Potency [2] was “inactive” and the outcome [4] was “inactive”. The Potency [5] was “inactive”, the Potency [6] was “inactive” and the outcome [7] was “inactive”. The max response [8] was 0.511%, the outcome [11] was “inactive” and the outcome [14] was “inactive”. The Potency [15] was “inactive”, the Potency [16] was “inactive” and the Potency [19] was “inactive”. For the same molecule, the outcome [18] was “inactive”.

For `O=C(O)C(=O)Nc1cccc(-c2nn[nH]n2)c1`, the outcome [1] was “inactive”, the Potency [2] was “inactive” and the outcome [4] was “inactive”. The Potency [5] was “inactive”, the Potency [6] was “inactive” and the outcome [7] was “inactive”. For the same molecule, the max response [8] was 0.908%, the Potency [9] was “inactive” and the Potency [10] was “inactive”. For the same molecule, the outcome [11] was “inactive”, the Potency [12] was “inactive” and the Potency [13] was “inactive”. The outcome [14] was “inactive”, the Potency [15] was “inactive” and the Potency [17] was “inactive”. For the same molecule, the Potency [19] was “inactive” and the outcome [18] was “inactive”.

For `CC(C)(C)c1ccc(C=O)cc1`, the outcome [1] was “inactive”, the Potency [2] was “inactive” and the outcome [4] was “inactive”. For the same molecule, the Potency [6] was “inactive”, the outcome [7] was “inactive” and the max response [8] was 0.97%. The Potency [10] was “inactive”, the outcome [11] was “inactive” and the Potency [12] was “inactive”. The Potency [13] was “inactive”, the outcome [14] was “inactive” and the Potency [17] was “inactive”. For the same molecule, the Potency [19] was “inactive” and the outcome [18] was “inactive”.

With `CC(=O)N1CCN(c2ccc(O)cc2)CC1` the outcome [1] was “inactive”, the Potency [3] was “inactive” and the outcome [4] was “inactive”. The Potency [5] was “inactive”, the Potency [6] was “inactive” and the outcome [7] was “inactive”. The max response [8] was 7.56%, the Potency [9] was “inactive” and the Potency [10] was “inactive”. The outcome [11] was “inactive”, the Potency [12] was “inactive” and the Potency [13] was “inactive”. For the same molecule, the outcome [14] was “inactive”, the Potency [15] was “inactive” and the Potency [16] was “inactive”. The Potency [17] was “inactive”, the Potency [19] was “inactive” and the outcome [18] was “inactive”.

For `CCOC(=O)CC#N`, the outcome [1] was “inactive”, the Potency [3] was “inactive” and the outcome [4] was “inactive”. The Potency [5] was “inactive”, the Potency [6] was “inactive” and the outcome [7] was “inactive”. For the same molecule, the max response [8] was -0.316%, the Potency [10] was “inactive” and the outcome [11] was “inactive”. The Potency [12] was “inactive”, the Potency [13] was “inactive” and the outcome [14] was “inactive”. The Potency [15] was “inactive”, the Potency [17] was “inactive” and the Potency [19] was “inactive”. The outcome [18] was “inactive”.

In the case of `COC(/C=C(\C)CCC=C(C)C)OC`, the outcome [1] is reported as “inactive”, the Potency [2] is reported as “inactive” and the outcome [4] is reported as “inactive”. The Potency [5] was “inactive”, the Potency [6] was “inactive” and the outcome [7] was “inactive”. For the same molecule, the max response [8] was 4.55%, the Potency [10] was “inactive” and the outcome [11] was “inactive”. The Potency [12] was “inactive”, the Potency [13] was “inactive” and the outcome [14] was “inactive”. For the same molecule, the Potency [15] was “inactive”, the Potency [17] was “inactive” and the Potency [19] was “inactive”. The outcome [18] was “inactive”.

In the case of `CCCC(C)CC` (configuration not stated), the outcome [1] is reported as “inactive”, the Potency [3] is reported as “inactive” and the outcome [4] is reported as “inactive”. For the same molecule, the Potency [5] was “inactive”, the Potency [6] was “inactive” and the outcome [7] was “inactive”. The max response [8] was 1.42%, the Potency [9] was “inactive” and the Potency [10] was “inactive”. For the same molecule, the outcome [11] was “inactive”, the Potency [12] was “inactive” and the Potency [13] was “inactive”. The outcome [14] was “inactive”, the Potency [15] was “inactive” and the Potency [16] was “inactive”. For the same molecule, the Potency [17] was “inactive” and the outcome [18] was “inactive”.
